These entries were drawn from the full list.
aSyn 5UTR act: Activators working through SNCA 5'UTR binding (MLPCN); alpha-synuclein 5'UTR reporter, activators screen; activity score, % (tested at 7.5 µM), hits read low; hit rate 7.1% among 300,000; AID 1814; in the data active means activity score below about -60%
The depositor's hits bear a star.

SMILES	aSyn 5UTR act
Cc1ccc(-n2nc(C)c(NC(=O)CCl)c2C)cc1C	-220.1*
O=C1c2ccccc2C(Nc2ccc3c(c2)OCCO3)N1c1ccc(Cl)cn1 (stereo unspecified)	-75.9*
O=C(COc1ccc(Cl)cc1Cl)NC1CCSC1=O (stereo unspecified)	-86.4*
CSc1nc2ccc(NC(=O)c3cc4ccccc4o3)cc2s1	-126.3*
Cc1nc2cc(NCc3ccc(Cl)cc3)ccc2n1C	-66.8*
Cc1cccc(OCCN2C(=O)c3ccccc3C2=O)c1	-66.9*
CCCCOc1ccc(C(=O)N2CCCCCC2)cc1	-80.5*
COc1ccc2c(c1)CCc1c-2nc2ccccc2c1N1CCOCC1	-86.8*
COc1cccc(C(=O)Nc2ccc3[nH]c(=O)[nH]c3c2)c1OC	67.8
O=C(/C=C\c1ccco1)Nc1cc([N+](=O)[O-])ccc1F	97.4
Cc1ccccc1OCc1nc(-c2ccc(NC(=O)c3cccs3)cc2)no1	-276.5*
COc1ccc(OC)c(-c2cc(C3CCN(c4cc(Cl)nc(N)n4)CC3)[nH]n2)c1	61.0
CCOc1ccc(C(=O)Nc2cccc([N+](=O)[O-])c2)cc1Br	-137.8*
CCNC(=S)N/N=C(\C)c1cccc([N+](=O)[O-])c1	-62.1*
Cc1ccc(C(=O)Nc2ccccc2Cl)cc1	-128.7*
COc1cc(NC(=O)C(C)C)ccc1NC(=O)c1cc2ccccc2o1	-166.3*
O=C(Nc1ccc(F)cc1)c1ccccc1	-83.3*
O=C(Nc1ccccc1)c1ccc(-c2ccc(F)cc2)s1	-205.9*
CCc1sc(C(=O)Nc2ccc3c(c2)OCCO3)cc1Br	-192.6*
Cc1oc2c(c1C(=O)O)C(=O)c1ccccc1C2=O	-62.0*
CCOC(=O)c1sc(-c2ccc(C)cc2)c(C#N)c1C	-64.9*
CC(C)Sc1nc2ccc(Br)cc2[nH]1	-120.0*
Cc1nn(-c2ccccc2Cl)c(Cl)c1/C=N/Nc1cccc(C(=O)O)c1	103.3
COc1ccc(-c2cn3cccc(C)c3n2)cc1Br	-259.0*
Fc1cccc2sc(N3CCCCC3)nc12	-116.0*
SMILES	aSyn 5UTR act
Cc1ccccc1C(=O)NCCCc1ccccc1	-83.8*
CS(=O)(=O)N1CCN(c2ccc(NC(=O)c3ccc([N+](=O)[O-])o3)cc2)CC1	72.2
C=CCSc1nnc(-c2cc3c(s2)-c2ccccc2CC3)o1	-104.2*
Cc1cc(C)n(C(=O)c2cc3sccc3[nH]2)n1	-82.0*
OC1CCN(C(=S)Nc2ccc(Nc3ccccc3)cc2)CC1	-116.3*
c1csc(-c2nc(N3CCCCC3)no2)c1	-137.4*
c1ccc2oc(NC3=NCN(CC4CCCO4)CN3)nc2c1 (stereo unspecified)	-93.7*
CC(=O)c1cccc(NC(=O)/C=C/c2ccc([N+](=O)[O-])s2)c1	-326.0*
O=C(NC(=S)NC1CCCCCC1)c1cncc(Br)c1	-168.5*
CCN(CC)c1ccc(NC(=O)Nc2cccc3ccccc23)cc1	-114.7*
CCn1c2ccccc2c2nnc(SCC(=O)Nc3ccc4c(c3)OCO4)nc21	-96.0*
FC(F)(F)c1ccc(N/N=C/c2cccnc2)nc1	-115.2*
C=CCNC(=O)c1ccc(OC2CCN(S(=O)(=O)N(C)C)CC2)cc1	-161.6*
Cc1ccc(-c2ccc(S(=O)(=O)N3CC(C)OC(C)C3)cc2)cc1 (stereo unspecified)	-78.3*
O=[N+]([O-])c1ccc(/C=N/n2cnc3ccccc32)s1	68.5
Cc1cccc(C)c1OCc1cc(C(=O)N2CCN(c3ccc(F)cc3)CC2)no1	-72.5*
O=C(Nc1ccc(-n2cnnn2)cc1)c1cn2ccccc2n1	-88.5*
CC(=O)Nc1ccccc1C(=O)C(=O)Nc1ccccc1	-96.3*
Cc1ccccc1-c1noc(C2CCCCC2)n1	-71.0*
Oc1ccccc1-c1csc(-c2ccccc2)n1	-121.7*
COc1ccc(C(=O)Nc2ccc(S(=O)(=O)N(C)c3ccccc3)cc2)cc1	-73.6*
CCc1ccc2nc(NC(=O)C3CSC4(C)CCC(=O)N34)sc2c1 (stereo unspecified)	-107.4*
CSc1ncc(CN2CCCC(C(=O)c3ccc(C(C)(C)C)cc3)C2)cn1 (stereo unspecified)	-87.7*
COc1ccc(CN=C2NN=C(c3ccc(Cl)cc3)CS2)cc1	-103.3*
O=C1Nc2ccc3sc4ccccc4c3c2C1=O	-68.8*
SMILES	aSyn 5UTR act
CCOc1ccc(C(=O)Nc2ccc(N3CCN(C)CC3)cc2)cc1Br	-75.3*
CC(=O)c1sc(NC(=O)c2ccc3c(c2)OCO3)nc1C	-135.6*
O=C(Nc1ccc(Cl)cc1)Nc1ccccc1Sc1ncc([N+](=O)[O-])s1	-90.4*
Cc1ccc(-c2ccc(SCC(=O)Nc3nonc3C)nn2)cc1	-87.0*
CC1=NN(c2ccccc2)C(=O)C1N=Nc1ccccc1 (stereo unspecified)	-222.4*
COc1ccc(-c2noc(-c3cccs3)n2)cc1OC	-174.0*
CCCN(CCC)CCCNC(=O)c1cc2c(=O)n(CC)c3ccccc3c2s1	-299.7*
COc1ccc(O)c(/C=N/NC(=S)Nc2cccc(S(=O)(=O)N(C)C)c2)c1	74.1
CCCn1nnc(NC(=O)c2ccc(-c3cccc(Cl)c3)o2)n1	-80.0*
CCc1ccc(-c2ccc(SCC(=O)Nc3nnc(C)s3)nn2)cc1	-83.3*
